Results filed as inconclusive are left out. Activity calls are given as the source filed them. Unless noted, the call rests on the fitted dose curve; in most records, active means well fitted curve in the direction sought with a large enough effect; inconclusive means small, poorly fitted or top-dose-only effect, or another doubt; inactive means no such curve, though single readings can be large; an effect the other way counts as inactive or inconclusive.
Assays:
[1] = Cell Viability - BJ (AID 421; calls by dose curve;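 further: potency means the concentration at half of the fitted maximal effect; cells exposed to compound for 40 hours at 37 °C before readout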); settings: BJ fibroblast viability, qHTS
Method in brief: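 Cytotoxicity in human BJ foreskin fibroblasts is scored as loss of cellular ATP after a 40-hour exposure, measured by luciferase luminescence. Controls are DMSO and 100 uM tamoxifen.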

[2] = Cell Viability - Hek293 (AID 427;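 active means compounds whose dose-response curve shows a full or clear partial loss of cell viability, called from curve shape rather than a numeric limit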;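 further: potency means the concentration at half of the fitted maximal effect; cells exposed to compound for 40 hours at 37 °C before reading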); settings: qHTS
Method in brief: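 qHTS, human embryonic kidney (adenovirus-transformed) cells; 40 hr cpd, 37 °C; CellTiter-Glo ATP luminescence. Norm: DMSO = 0, 100 uM tamoxifen = 100% inhibition. Hill-fit AC50.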

[3] = Cell Viability - HepG2 (AID 433; calls by dose curve;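 further: potency means the concentration at half of the fitted maximal effect; potency for ATP loss meaning cytotoxicity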); settings: qHTS
Method in brief: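 Cytotoxicity read as ATP loss (CellTiter-Glo luminescence) after 40 hr compound exposure of HepG2, 1500 cells/well, 37 °C. AC50 by Hill equation; 0% set by DMSO, 100% inhibition by 100 uM tamoxifen.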

[4] = Cell Viability - MRC5 (AID 434; calls by dose curve;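 further: potency means the concentration at half of the fitted maximal effect; cells exposed to compound for 40 hours at 37 °C; potency reflects cytotoxicity seen as loss of intracellular ATP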); settings: MRC5 lung fibroblast viability, qHTS
Method in brief: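 Decrease in intracellular ATP, quantified by luciferase light output, reflects compound toxicity toward MRC5 cells exposed for 40 hr in complete culture medium. Concentration-response curves, scaled between DMSO and 100 uM tamoxifen, gave AC50 values.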

[5] = molecular target: Mitogen-activated protein kinase 10 (Mus musculus) (UniProt Q61831); test: JNK3 AlphaScreen Assay (AID 530; active means well fitted curve in either direction with a large enough effect, not every such curve was filed as active;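 further: kinase came from lysate of stimulated human HepG2 cells; signal reports phosphorylation of biotinylated GST-cJun 1-79 at Ser73 with 10 µM ATP; series mostly up to about 57 µM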)
Method in brief: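 Biotinylated GST-cJun(1-79) served as substrate for JNK3 in HepG2 lysates stimulated with IL-1beta and TNF-alpha. ATP was 10 uM final, pH 7.6. Ser73 phosphorylation was quantified by AlphaScreen (680 nm excitation).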

[6] = Cell Viability - HUV-EC-C (AID 542); further: nearly all actives have a fitted effect of over 35% in size
Method in brief: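 Concentration-dependent ATP loss in HUV-EC-C cells is the measure. Exposure lasts 40 hr at 37 °C; luminescence follows CellTiter-Glo addition, and Hill fits give AC50.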

[7] = Cell Viability - SH-SY5Y (AID 544); further: nearly all actives have a fitted effect of over 55% in size
Method in brief: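 Quantitative HTS in SH-SY5Y neuroblastoma cells, 40 hr treatment at 37 °C, ATP content by luciferase luminescence; AC50 from Hill fits.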

[8] = Cell Viability - Mesenchymal (AID 546);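 further: cells exposed to compound for 40 hours before reading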
Method in brief: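 In this qHTS cytotoxicity format, glomerulus-derived human mesenchymal kidney cells received compound for 40 hr, then luciferase-based ATP quantitation. Concentration-response data were fitted with the Hill equation.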

[9] = Cellular Toxicity (caspase-3) HepG2 (AID 654);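 further: cells exposed to compound for 16 hours before reading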
Method in brief: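 Concentration-response AC50 values reflect caspase-3/7 induction in HepG2 cells after 16 hours of compound exposure, quantified by luminescence from liberated aminoluciferin and referenced to 100 uM tamoxifen as full stimulation.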

[10] = Cellular Toxicity (caspase-3) Jurkat (AID 655);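 further: cells exposed to compound for 16 h at 37 °C before reading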
Method in brief: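 Luminescent Caspase-Glo 3/7 read-out (20 min, room temperature) after 16 h compound treatment at 37 C of 5000 Jurkat cells per well. AC50 derived by Hill-equation fitting, scaled between DMSO basal and 100 uM tamoxifen stimulation.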

[11] = Cellular Toxicity (caspase-3) HUV-EC-C (AID 656)
Method in brief: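 Luminescent Caspase-Glo 3/7 readout after 16 h, 37 °C compound exposure of HUV-EC-C endothelial cells, 1000 per well, complete medium. AC50 derived by Hill fitting, with DMSO as baseline and 100 uM tamoxifen as full activation.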

[12] = Cellular Toxicity (caspase-3) SHSY5Y (AID 657)
Method in brief: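 Luminescent Caspase-Glo 3/7 read-out, 1 hr room temperature, follows 16 hours of compound treatment of SH-SY5Y cells at 37 °C. Normalization: DMSO basal, 10 uM staurosporine as 100%; AC50 values from Hill-equation concentration-response fits.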

[13] = Cellular Toxicity (caspase-3) BJ (AID 658)
Method in brief: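 Plated BJ cells (1000/well) rested 5 hr, received compound for 16 hr at 37 °C, then Caspase-Glo 3/7 reagent for 1 hr at room temperature before luminescence reading.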

[14] = Cellular Toxicity (caspase-3) MRC-5 (AID 659)
Method in brief: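 Apoptosis readout in MRC-5 cells: luciferase light generated after caspase 3/7 cleaves a peptide-aminoluciferin substrate, measured post 16 hr compound incubation at 37 °C.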

[15] = Cellular Toxicity (caspase-3) Mesangial (AID 660);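 further: combined caspase 3 and 7 activity read by Caspase-Glo luminescence; cells exposed to compound for 16 h before the caspase read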
Method in brief: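 AC50 values come from Hill-equation fits of caspase 3/7 activation, measured as Caspase-Glo luminescence in human glomerular mesangial cells exposed to compound for 16 h at 37 °C; 100% set by 100 uM tamoxifen.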

[16] = Cellular Toxicity (caspase-3) SK-N-SH (AID 661)
Method in brief: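 Apoptosis readout in SK-N-SH neuroblastoma: Caspase-Glo 3/7 luminescence following 16 hr treatment in complete culture medium. Normalization used DMSO and 10 uM staurosporine controls.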

[17] = Cellular Toxicity (caspase-3) H-4-II-E (AID 663);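 further: cells exposed to compound for 16 hr before readout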
Method in brief: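 Caspase 3/7 activation measured in H-4-II-E cells in complete culture medium after 16 hr treatment at 37 °C, using luciferase-coupled substrate readout; AC50 values come from Hill-equation fits of normalized concentration-response data.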

[18] = Cellular Toxicity (caspase-3) Hek293 (AID 664);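 further: cells exposed to compound for 16 h at 37 °C before readout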
Method in brief: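 Apoptosis readout: Caspase-Glo 3/7 signal in human HEK293 cells following 16-hour compound incubation. Responses scaled between DMSO baseline and 100 uM tamoxifen.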

[19] = Cellular Toxicity (caspase-3) N2a (AID 665);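 further: compound exposure lasted 16 h at 37 °C before readout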
Method in brief: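 Concentration-response qHTS: compound-induced caspase-3/7 luminescence in N2a cells (16 h, 37 °C), relative to DMSO and 10 uM staurosporine controls; AC50 obtained using the standard Hill equation.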

[20] = molecular target: Cytochrome P450 3A4 (Homo sapiens) (UniProt P08684); test: qHTS Assay for Inhibitors and Substrates of Cytochrome P450 3A4 (AID 884); further: series mostly up to about 57 µM; nearly all actives have a fitted effect of over 50% in size
Chain of Cytochrome P450 3A4 (Homo sapiens) (P08684 whole entry, looked up): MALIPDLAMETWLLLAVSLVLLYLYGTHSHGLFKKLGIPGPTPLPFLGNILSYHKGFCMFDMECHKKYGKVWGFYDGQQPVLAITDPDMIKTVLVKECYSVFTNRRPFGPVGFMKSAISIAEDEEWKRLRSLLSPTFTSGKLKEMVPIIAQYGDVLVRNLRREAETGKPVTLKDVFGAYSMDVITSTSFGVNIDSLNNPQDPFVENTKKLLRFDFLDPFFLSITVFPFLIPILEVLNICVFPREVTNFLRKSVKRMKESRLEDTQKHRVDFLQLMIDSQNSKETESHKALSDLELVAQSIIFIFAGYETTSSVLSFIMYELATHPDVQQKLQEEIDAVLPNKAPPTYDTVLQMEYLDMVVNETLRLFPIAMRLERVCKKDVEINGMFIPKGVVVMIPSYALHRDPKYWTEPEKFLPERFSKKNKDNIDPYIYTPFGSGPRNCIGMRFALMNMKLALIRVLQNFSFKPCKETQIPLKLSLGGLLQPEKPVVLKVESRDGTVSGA
Method in brief: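 Luminescent readout of luciferin produced by CYP3A4 (20 nM) dealkylation of Luciferin-PPXE, 25 uM (its KM). NADPH-driven reaction ran 60 min at RT after 10 min compound preincubation; data scaled to 57 uM ketoconazole as 100% inhibition.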

[21] = Confirmation and Secondary Assay for Modulators of Hemoglobin Beta Chain Splicing at IVS2 654 locus (AID 910)
Method in brief: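 HeLa cells stably carrying EGFP interrupted by mutant beta-globin IVS2-654 intron (CMV-driven) were treated with compound for 2 days at 37C; corrected splicing was scored as total peak GFP intensity per well (488 nm excitation, 500-520 nm emission).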

[22] = Cell Viability - LYMP2-001 (AID 921); further: series mostly up to about 92 µM; nearly all actives have a fitted effect of over 70% in size
Method in brief: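 Cellular ATP loss read by luciferase luminescence after 24 h compound exposure at 37 C in complete medium. LYMP2-001 lymphoblastoid cells, 2500/well; qHTS concentration-response data fitted with Hill equation for AC50.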

[23] = Confirmation and Secondary Assay for Modulators of Hemoglobin Beta Chain Splicing at IVS2 705 locus (AID 930);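 further: HeLa cells stably expressing the EGFP-705 splicing reporter; GFP fluorescence per well restored by corrected splicing of the IVS2-705 intron in EGFP; series mostly up to about 46 µM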
Method in brief: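 Read-out: total peak GFP fluorescence per well (488 nm excitation, 500-520 nm emission) by laser-scanning cytometry. Cells: HeLa EGFP-705 splicing reporter, 2 days compound exposure in Optimem/2% FCS.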

[24] = MultiTox-Fluor Cytotoxicity Assay - LYMP1-001 - Dead Cells (AID 946)
Method in brief: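 Seed 2500 LYMP1-001 cells/well, incubate 5 hr at 37 C; add compound, 16 hr at 37 C; add MultiTox-Fluor reagent, 60 min RT; read dead-cell fluorescence Ex/Em=485/520. Normalize to DMSO and 15 uM tetraoctylammonium bromide.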

[25] = Cell Viability - LYMP1-002 - Assay at 16 hr (AID 948)
Method in brief: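 ATP luminescence (CellTiter-Glo) was measured after 16 hr compound exposure at 37 C of 2500 lymphoblastoid LYMP1-002 cells per well. Concentration-response curves were fitted with the Hill equation to give AC50.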

[26] = MultiTox-Fluor Cytotoxicity Assay - LYMP1-002 - Live Cells (AID 955)
Method in brief: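 In this qHTS viability format, lymphoblastoid cells (LYMP1-002, human) received compound for 16 hr at 37 C. Fluorogenic GF-AFC cleavage by viable cells was detected at 405/510 nm after 1 h at room temperature.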

[27] = MultiTox-Fluor Cytotoxicity Assay - LYMP1-003 - Dead Cells (AID 961); further: nearly all actives have a fitted effect of over 70% in size
Method in brief: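 LYMP1-003 lymphoblastoid, 2500 cells/well, 5 hr settle then 16 hr cpd at 37 C; MultiTox-Fluor reagent 60 min RT; Ex/Em 485/520 dead-cell signal; norm. DMSO = 0%, 15 uM tetraoctylammonium bromide = 100%; Hill AC50.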

[28] = MultiTox-Fluor Cytotoxicity Assay - LYMP1-003 - Live Cells (AID 962);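 further: cytotoxic hits lower the live-cell protease signal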
Method in brief: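 Human lymphoblastoid line LYMP1-003 in complete culture medium, treated 16 hr with titrated compounds. Viable cells quantified via cell-permeant GF-AFC substrate fluorescence; AC50 derived by Hill fitting.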

[29] = Cell Viability - LYMP1-003 - Assay at 24 hr (AID 963)
Method in brief: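 The lymphoblastoid line was treated with titrated compounds for 24 hours, and viable cell number estimated from luciferase-based ATP luminescence.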

[30] = Cell Viability - LYMP1-003 - Assay at 40 hr (AID 964); further: series mostly up to about 92 µM; nearly all actives have a fitted effect of over 60% in size
Method in brief: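 Acute toxicity is scored as a concentration-dependent loss of intracellular ATP in LYMP1-003 cells (2500/well, complete medium) after 40 hr at 37 C, measured by CellTiter-Glo luminescence; AC50 values derive from standard Hill modelling.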

[31] = Cell Viability - LYMP2-003 (AID 965);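 further: cells exposed to compounds for 24 h before reading; nearly all actives have a fitted effect of over 50% in size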
Method in brief: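 CellTiter-Glo luminescence quantified ATP loss after 24 h compound treatment of LYMP2-003 lymphoblastoid cells at 37 C. Titration series were fitted with the standard Hill equation to give AC50.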

[32] = Cell Viability - LYMP2-004 (AID 966); further: nearly all actives have a fitted effect of over 65% in size
Method in brief: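 Viable-cell number estimated from ATP luminescence (CellTiter-Glo) in 2500 human lymphoblastoid cells/well after 24 hr at 37 C with compound. AC50 fitted to the standard Hill equation.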

[33] = Cell Viability - LYMP2-005 (AID 967); further: series mostly up to about 92 µM
Method in brief: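 LYMP2-005 human lymphoblastoid cells (2500/well) were treated with compounds for 24 h at 37 C. Intracellular ATP was then measured by CellTiter-Glo luminescence after 30 min at room temperature. AC50 values came from Hill-equation fits of qHTS concentration-response data.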

[34] = Cell Viability - LYMP2-009 (AID 968); further: series mostly up to about 92 µM; nearly all actives have a fitted effect of over 55% in size
[35] = Cell Viability - LYMP2-011 (AID 969); further: nearly all actives have a fitted effect of over 60% in size
Method in brief: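 Cells seeded at 2500 per well rest 5 hr before compound addition, then incubate 24 hr at 37 C. CellTiter-Glo reagent is added for 30 min at room temperature before luminescence detection.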

[36] = Cell Viability - LYMP2-013 (AID 970); further: series mostly up to about 92 µM; nearly all actives have a fitted effect of over 55% in size
Method in brief: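 In complete culture medium, human lymphoblastoid cells were dosed for 24 hr at 37 C, with tetraoctylammonium bromide (6.4pM to 92 uM) as positive control. Viability reflects luciferase-based ATP signal; AC50 derived from concentration-response curves.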

[37] = Cell Viability - LYMP2-015 (AID 971); further: nearly all actives have a fitted effect of over 55% in size
Method in brief: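 AC50 values reflect Hill-model fits of ATP-based luminescence (CellTiter-Glo) from a human lymphoblastoid line, 2500 cells/well, treated 24 hr at 37 C.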

[38] = Cell Viability - LYMP2-017 (AID 972)
Method in brief: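 In this qHTS format, lymphoblastoid cells in complete medium receive test compound for a day at 37 C before ATP content is quantified by luciferase luminescence. Reported AC50 figures come from standard Hill-equation curve fitting.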

[39] = Cell Viability - LYMP2-019 (AID 973); further: nearly all actives have a fitted effect of over 55% in size
Method in brief: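 AC50 values come from Hill-equation modelling of qHTS concentration-response curves, where viability is measured as luciferase-based ATP luminescence in the lymphoblastoid line after 24 hr compound exposure in complete culture medium.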

[40] = Cell Viability - LYMP2-021 (AID 974)
Method in brief: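 In qHTS format, compounds are tested against 2500 lymphoblastoid cells per well for 24 h; viable cell number is inferred from ATP-driven luciferase light, and Hill-equation fitting yields AC50 values.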

[41] = Cell Viability - LYMP2-023 (AID 975)
Method in brief: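 In this qHTS, ATP-based luciferase luminescence (CellTiter-Glo) is quantified in human lymphoblastoid cells after 24 hr compound treatment at 37 C; tetraoctylammonium bromide serves as positive control. Concentration-response curves are Hill-fitted to give AC50.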

Measured: Potency

O=C(Nc1ccccc1)Nc1ccccc1
inactive: [1] > 92 µM | [2] > 92 µM | [3] > 92 µM | [4] > 92 µM | [5] | [6] | [7] | [8] | [9] | [10] | [11] | [12] | [13] | [14] | [15] | [16] | [17] | [18] | [19] | [20] | [21] | [22] | [23] | [24] | [25] | [26] | [27] | [28] | [29] | [30] | [31] | [32] | [33] | [34] | [35] | [36] | [37] | [38] | [39] | [40] | [41]

— PubChem BioAssay (NCATS)
